# Reference: paper PMC5540273 (PLoS ONE, 2017)
# Tests used:
# Settings in all cases: concentration: 1 μM, replicates: in singlicate; n = 1
# DYRK1B = system: DYRK1B
# DYRK2 = system: DYRK2
# EGFR = system: EGFR
# EIF2AK1 = system: EIF2AK1
# EPHA1 = system: EPHA1
# EPHA2 = system: EPHA2
# EPHA3 = system: EPHA3
# EPHA4 = system: EPHA4
# EPHA5 = system: EPHA5
# EPHA6 = system: EPHA6
# EPHA7 = system: EPHA7
# EPHA8 = system: EPHA8
# EPHB1 = system: EPHB1
# EPHB2 = system: EPHB2
# EPHB3 = system: EPHB3
# EPHB4 = system: EPHB4
# EPHB6 = system: EPHB6
# ERBB2 = system: ERBB2
# ERBB3 = system: ERBB3
# ERBB4 = system: ERBB4
# 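Note: KINOMEscan kinase panel screen.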
SMILES,%Inh (DYRK1B) [%],%Inh (DYRK2) [%],%Inh (EGFR) [%],%Inh (EIF2AK1) [%],%Inh (EPHA1) [%],%Inh (EPHA2) [%],%Inh (EPHA3) [%],%Inh (EPHA4) [%],%Inh (EPHA5) [%],%Inh (EPHA6) [%],%Inh (EPHA7) [%],%Inh (EPHA8) [%],%Inh (EPHB1) [%],%Inh (EPHB2) [%],%Inh (EPHB3) [%],%Inh (EPHB4) [%],%Inh (EPHB6) [%],%Inh (ERBB2) [%],%Inh (ERBB3) [%],%Inh (ERBB4) [%]
COc1cc(Nc2nccc(N3CCC(NS(=O)(=O)c4ccc(NC(C)=O)cc4)CC3)n2)cc(OC)c1OC [GSK1379825],8,10,11,7,54,46,0,28,0,37,0,11,6,30,55,38,96.8,18,38,20
CN(C)CCNS(=O)(=O)c1ccc(-c2ccnc3[nH]ccc23)cc1 [GSK977620],47,64,37,0,24,14,0,0,0,0,7,3,16,0,0,0,0,0,0,30
CC(C)c1nc(-c2cccc(NS(=O)(=O)c3c(F)cccc3F)c2)c(-c2ccnc(Nc3ccc(N4CCOCC4)nc3)n2)s1.Cl [GSK1723980],0,18,99.1,66,97.7,0,18,27,0,77,0,93,24,0,0,0,97.4,86,97.8,95
Cc1ccc(NC(=O)c2cccc(N3CCCCC3)c2)cc1-c1ccc(C(=O)NCC2CC2)cc1 [GSK1917008],0,18,35,8,18,33,4,37,3,34,24,41,30,0,27,31,21,0,0,2
CN(c1ccc(NC(=O)Nc2cccc(Cl)c2)cc1)c1ccnc(N)n1.Cl [GW830707],14,14,10,0,8,18,15,17,33,48,40,22,34,36,62,61,76,0,17,29
COc1ccc(C2=C(Nc3cccc(O)c3)C(=O)NC2=O)cc1 [SB-390766],100,30,32,5,11,0,0,0,0,0,4,11,9,87,5,0,10,11,0,12
CN(C)c1ncnc2nc[nH]c12 [SKF-31736],39,23,0,0,0,0,8,0,0,0,0,0,0,0,0,0,0,24,13,0
CCOc1nccc(-c2c(-c3ccc(F)cc3)ncn2C2CCNCC2)n1 [SB-249175],50,6,9,45,10,0,13,4,0,7,0,0,0,11,0,0,14,5,36,30
Cc1cc(-c2c(-c3ccc(F)cc3)ncn2CCCN2CCOCC2)nc(N)n1 [SB-222517],20,34,0,0,0,0,0,20,9,30,0,0,0,12,29,10,0,0,0,0
Cl.Cl.NCC(NC(=O)c1cc(-c2cccnc2)c(-c2ccnc3[nH]ccc23)s1)c1ccccc1 (stereo not drawn) [GSK1323434],17,33,72,0,4,10,40,0,0,2,17,33,23,22,0,18,21,58,1,48
COc1cccc(CC(=O)N2CCc3cc(-c4cn(C)c5ncnc(N)c45)ccc32)c1 [GSK2608899],22,22,23,87,0,0,19,4,5,10,10,11,24,14,7,0,64,0,0,0
Nc1ncc(-c2cn[nH]c2)c2scc(-c3ccc4c(c3)CCN4C(=O)Cc3ccccc3)c12 [GSK2593067],0,7,25,48,26,0,0,0,0,12,0,14,5,0,0,0,97.6,0,0,0
CN(c1ccc(NC(=O)N2CCN(CCCN3CCOCC3)CC2)cc1)c1ccnc(Nc2ccc(CS(C)(=O)=O)cc2)n1.Cl [GW830899],0,0,48,0,48,22,0,4,0,0,0,0,0,4,0,22,81,2,17,0
COC(=O)Nc1nc2ccc(Oc3ccc(CC(=O)Nc4cc(C(F)(F)F)ccc4F)cc3)cc2[nH]1 [GW680903],8,0,30,3,12,54,100,21,0,34,9,64,32,26,9,20,22,30,12,7
N#CC1(c2cccc(C(=O)Nc3cccc(Oc4ccc5nc(NC(=O)C6CC6)sc5n4)c3)c2)CC1,1,0,36,0,76,97.1,50,81,89,91.3,0,98.9,95.8,100,50,95.9,99.5,22,0,0
